Bioassay records from PubChem BioAssay.
TDP1 cell noCPT: qHTS for Inhibitors of human tyrosyl-DNA phosphodiesterase 1 (TDP1): qHTS in cells in absence of CPT | Potency, µM (series often up to 46.2 µM), inactives show top-dose activity change, negative = growth inhibition, hits mostly inhibitors | DT40 Tdp1-/- hTDP1 cells, no CPT, ATP luminescence, 48 h | 15% of 420,000 active; also: potency is read from the fitted curve at half-maximal effect; nearly all actives have a fitted effect of over 55% in size
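Growth of hTDP1-complemented DT40 Tdp1-knockout cells is measured by ATP luminescence after at least 48 hr compound exposure at 37 °C, with DMSO substituting for the 20 nM CPT used in the parallel screen.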
HT1080NT lethal: kills 2HG-producing HT-1080-NT fibrosarcoma cells. Potency, µM (titrated, usually from 46.1 µM), for inactives: top-dose activity, negative = less viability, actives largely listed as cytotoxic. HT-1080-NT fibrosarcoma viability, CellTiter-Glo ATP luminescence, 48 h. AID 686970. 1.6% of 360,000 active;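 also: NT is the 2HG producing partner of a matched IDH1 knockdown line; potency is read from the fitted curve at half-maximal effect; 0% = DMSO-treated cells and -100% = media-only wells without cells; nearly all actives have a fitted effect of over 55% in size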
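Compounds were tested in concentration-response format on HT-1080-NT cells for 48 hours at 37 degrees C. Cell viability came from CellTiter-Glo luminescence; curves were classified by r2, response magnitude and activity.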
DT40 TDP1 CPT: DT40-hTDP1 cell growth loss with CPT. 12% of 420,000 active. chicken DT40 Tdp1-/-;hTDP1 cells + 20 nM CPT, ATP luminescence, 48 h. Potency, µM (top dose mostly 46.2 µM), for inactives: at the top dose activity change, negative = growth inhibition, actives largely listed as inhibitors; also: potency is read from the fitted curve at half-maximal effect; nearly all actives have a fitted effect of over 55% in size
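Cell growth measured by CellTiter-Glo luminescence after a minimum 48 h, 37 C compound exposure with 20 nM CPT in Tdp1-knockout DT40 cells stably expressing hTDP1, seeded 400/well; qHTS titration format.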
IL1B secr inh: inhibitors of inflammasome signaling (IL-1 beta secretion); THP-1 LPS/ATP IL-1B secretion, AlphaLISA, 16 h; hits give low values; activity change, % at 57.5 µM; 4.7% of 360,000 active; AID 743279; in the data active = activity change below about -50%; inconclusive = mostly about -30% to -49%
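THP-1 cells pretreated 1 hr with compounds (up to 57.5 uM final), then stimulated with LPS (250 ng/mL final) plus ATP (1.25 mM final); secreted IL-1B measured by AlphaLISA after 16 hr, decreased signal indicating inhibition.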
HT1080 IDH1KD tx: kills HT-1080 cells with IDH1 knockdown; HT-1080 IDH1 knockdown viability, ATP luminescence, 48 h; Potency, µM (highest dose often 46.1 µM), for the others: at the top dose activity, negative = toxicity, most hits filed as cytotoxic; 2% of 360,000 active;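 also: potency is read from the fitted curve at half-maximal effect; 0% = DMSO wells and -100% = cell-free medium wells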
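Assay cells: HT-1080 with IDH1 knockdown, 750 per well, RPMI/5% FBS. Exposure: 48 h at 37 °C following 2 h pre-incubation. Read: CellTiter-Glo luminescence; fitted concentration-response, curve class assigned.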
Starred values were filed as active, the others as inactive; ? = inconclusive; . = not tested or not shown. Compounds with a hit are over-represented: about 19% of the library has one in this group of screens. Unless noted, calls follow the shape of the dose curve; as a rule, active = well fitted curve in the direction sought with a large enough effect; inconclusive = small, poorly fitted or top-dose-only effect, or another doubt; inactive = no such curve, though single readings can be large; an effect the other way counts as inactive or inconclusive. Unless noted, % is scaled to controls: 0 for no effect and ±100 for the full control effect.

SMILES	TDP1 cell noCPT	HT1080NT lethal	DT40 TDP1 CPT	IL1B secr inh	HT1080 IDH1KD tx
O=C(COc1coc(CN2CCN(c3cccc(Cl)c3)CC2)cc1=O)NC1CCCC1	15µM*	7%	?	-1	0%
OC[C@@H]1CN(CCN2CCOCC2)C[C@H](n2cnc3c(Nc4ccccc4)ncnc32)O1	-8%	19%	-3%	16	5%
O=C1NC(c2cccc3ccccc23)Nc2ccc(Cl)cc21 (stereo not drawn)	0.58µM*	0.58µM*	0.46µM*	1	0.52µM*
O=C1COc2ccc(-c3csc(NCCc4ccccc4)n3)cc2N1	3.7µM*	-13%	16µM*	-76*	-25%
CCC(=O)O[C@]1(C(=O)CCl)[C@@H](C)C[C@H]2[C@@H]3C[C@H](F)C4=CC(=O)C=C[C@]4(C)[C@@]3(F)[C@@H](O)C[C@@]21C	19µM*	.	?	.	.
COc1ccc(NC(=O)CN2C(=O)COc3ccc(S(=O)(=O)Nc4ccccc4)cc32)cc1OC	-27%	.	-5%	.	.
COCCCn1cnc2c(c1=O)c1nc3ccccc3nc1n2CCc1ccccc1	18µM*	5%	?	?	16%
CCOc1ccc(N2C(=O)C3C(C2=O)C3(c2ccccc2)c2ccccc2)cc1 (stereo not drawn)	?	-1%	18µM*	-22	-6%
Cc1cc(-c2ccc(C(C)C)c(S(=O)(=O)N3CCC(C)CC3)c2)on1	18µM*	?	26µM*	13	?
Cc1cc(CN(C)C(=O)c2ccc(OC3CCN(CCc4ccccc4)CC3)cc2)on1	-9%	9%	?	-4	0%
Cc1ccc(C)c(N(C)C(=O)C2CCN(S(=O)(=O)c3cccc4nsnc34)CC2)c1	13µM*	.	16µM*	.	.
CNC(=S)N/N=C/c1ccc(C(C)C)cc1	7.3µM*	2%	13µM*	-11	?
O=C(c1cn(-c2ccccc2)nc1-c1ccc(Br)cc1)N1CCOCC1	-18%	2%	-6%	24	14%
CC1(C(=O)NS(=O)(=O)c2ccc(Cl)cc2)CCN1C(=O)C/C=C/c1ccccc1 (stereo not drawn)	-11%	-13%	-3%	32	4%
COc1cc(CN(C(=O)COc2ccccc2Cl)c2ccccn2)cc(OC)c1OC	18µM*	.	?	.	.
Cc1cc(C)cc(N(C(=O)c2snc(C(N)=O)c2N)C(C(=O)NCC2CCCO2)c2cccs2)c1 (stereo not drawn)	26µM*	-26%	23µM*	?	-29%
COc1ccc(-c2c(C)nn(Cc3ccccc3)c2N)cc1	-3%	-6%	-16%	-3	-13%
O=C(Nc1ccc2c(c1)OCO2)C1Cc2c(-c3ccccc3Oc3ccccc3)ccnc2O1 (stereo not drawn)	?	?	?	-22	?
COc1ccc(CN2CCc3ccc(NC(=O)CCc4ccccc4OC)cc3C2)c(O)c1	23µM*	-18%	15µM*	?	?
CCOc1cc(/C=C2\COc3ccccc3C2=O)ccc1OCC(=O)N(C)C	10µM*	26µM*	?	-98*	23µM*
S=C(NCCN1CCOCC1)Nc1cccc(Cl)c1	3%	3%	5%	11	-1%
CCCCNc1c(-c2ccc(-c3ccc(C(C)=O)cc3)c(OC)c2)nc2cc(C)ccn12	10µM*	?	18µM*	-51*	?
Cc1ccc(-c2nn(-c3cccc(F)c3)cc2CNCc2cccnc2)o1	?	-17%	?	?	-16%
O=C(Nc1ccccc1O)c1ccc(NC(=O)C2CC2)cc1	12µM*	?	12µM*	-6	?
O=C(Cn1nnc(-c2ccccc2Cl)n1)N1CCN(S(=O)(=O)c2ccc(Cl)cc2)CC1	-25%	-1%	-7%	10	-4%
SMILES	TDP1 cell noCPT	HT1080NT lethal	DT40 TDP1 CPT	IL1B secr inh	HT1080 IDH1KD tx
CSc1ncccc1C(=O)N1CCN(S(=O)(=O)c2cc(C)ccc2C)CC1	-28%	4%	-12%	-5	0%
CCOC(=O)[C@]12CCCC=C1N(Cc1ccc3c(c1)OCO3)C(=O)[C@H](CC(=O)N1CCCC1)C2	21µM*	1%	?	18	0%
CCc1ccc2oc(C(=O)N(Cc3ccc(N(C)C)cc3)Cc3ccco3)c(C)c2c1	16µM*	.	0.73µM*	.	.
O=C(NC1(C(F)(F)F)C(=O)Nc2c1c(=O)[nH]c(=O)n2-c1ccc(Cl)cc1)c1ccccc1F (stereo not drawn)	-17%	.	-15%	.	.
Cc1c(Cl)cccc1NC(=O)C(=O)NCCc1csc(-c2ccc(C(F)(F)F)cc2)n1	-25%	.	-3%	.	.
COc1ccc(C(=O)COC(=O)c2sc(C)nc2C)cc1F	-21%	0%	-7%	-10	0%
CCCOc1cccc(NC(=O)OC2CCN(C)CC2)c1	4%	-2%	3%	-5	7%
CC(C)C[C@H]1CNC(=S)N1CC1CCCN1C[C@H](Cc1ccccc1)N1C[C@H](Cc2ccccc2)N(CC2CCCCC2)C1=S (stereo partly drawn)	?	-4%	?	?	?
O=C(NCc1ccco1)c1ccc(COc2ccccc2Cl)cc1	?	-13%	?	-57*	-14%
CCCCC(=O)O[C@@]1(C(=O)CO)C(C)CC2C3CCC4=CC(=O)C=C[C@@]4(C)[C@]3(F)C(O)C[C@]21C (stereo partly drawn)	-20%	.	-24%	.	.
Oc1c(N=Nc2nn[nH]n2)ccc2ccccc12	16µM*	?	16µM*	103	?
Cc1sc2ncnc(N3CCN(Cc4ccccc4)CC3)c2c1-c1ccccc1	?	3%	?	-56*	13%
O=C1NC(NS(=O)(=O)c2ccccc2)(C(F)(F)F)C(=O)N1c1cccc(Cl)c1 (stereo not drawn)	-25%	-4%	22%	-4	17%
Cc1ccc(OCCCCNC2CCCC(C)C2C)c(C)c1 (stereo not drawn)	7.3µM*	21µM*	8.2µM*	-95*	?
O=C(NC1CCCCC1)c1cccc(NC(=O)c2ccccc2Cl)c1	?	-10%	?	1	-10%
CCc1nc2ccc(C(=O)N(CC)CCN(C)C)cn2c1N(C)C(=O)c1cccc(OC)c1	0%	?	-4%	3	1%
Cc1ccccc1C(=O)NNC(=O)c1cc(N)cc([N+](=O)[O-])c1	?	13%	-6%	-5	2%
CCOC(=O)c1c(-c2ccc(F)cc2)csc1NC(=O)CCN1CCOCC1	21µM*	2%	?	7	1%
COc1cc(CC(=O)OCC(=O)N(C)C2CCCCC2)cc(OC)c1OC	21µM*	-3%	?	0	-1%
COc1cccc(CN2CCN(CC(=O)Nc3ccccc3Cl)CC2)c1	16µM*	-6%	?	-7	-8%
